Several values for one entry are separate records, joined by “and”; a condition that tells them apart may be missing. Equal values may be shown once. More than one record can exist for a structure, and the calls need not agree. Activity calls are given as the source filed them. Rule for the calls: active = hit-call score of the fitted dose curve at least 0.9, where 1 is the maximum; inactive = score below 0.9.
Columns and labels:
[1] = target: Transcription factor E2F1 (Homo sapiens) (UniProt Q01094); test: ATG_E2F_CIS: Attagene CIS-FACTORIAL HepG2 Assay for human E2F Transcription Factor 1 (AID 2282935); conditions: HepG2 Attagene cis-reporter, E2F reporter RNA transcripts; actives raise or lower the signal
Outline: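 Total RNA from 24 h-treated, reporter-transfected HepG2 cells undergoes DNase I treatment, oligo(dT) reverse transcription, PCR and 6-FAM primer extension before capillary electrophoresis.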

[2] = ATG_E_Box_CIS: Attagene CIS-FACTORIAL HepG2 Assay for human Enhancer Box (E-box) (AID 2282936); conditions: HepG2 E-box cis-reporter transcription, actives raise or lower the signal
Outline: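 DMSO served as negative control and baseline for bidirectional fitting. Human hepatoma HepG2 cells, transiently transfected with cis-reporter constructs, were dosed 24 h; reporter mRNA read by RT-PCR and capillary electrophoresis.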

[3] = ATG_M_61_CIS: Attagene CIS-FACTORIAL HepG2 Assay for M61 Transcription Factor (Internal Marker) (AID 2282937); conditions: HepG2 Attagene CIS-FACTORIAL M61 internal marker reporter; actives raise or lower the signal
Outline: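 Endogenous transcription factor activity in HepG2 is read through transiently transfected cis-element reporter units. After 24 h dosing, RNA undergoes reverse transcription, PCR and primer extension with 6-FAM before capillary electrophoresis; DMSO-referenced bidirectional fit.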

[4] = ATG_EGR_CIS: Attagene CIS-FACTORIAL HepG2 Assay for human Early Growth Response 1 (EGR1) (AID 2282938); conditions: HepG2 Attagene CIS-FACTORIAL EGR reporter mRNA; actives raise or lower the signal
Outline: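 Activity is taken as induction or loss of reporter mRNA versus DMSO, fitted bidirectionally. Transcripts from cis-regulated reporter units in transiently transfected HepG2 were measured after 24 h by RT-PCR with capillary electrophoresis.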

[5] = ATG_M_19_CIS: Attagene CIS-FACTORIAL HepG2 Assay for M19 Transcription Factor (Internal Marker) (AID 2282939); conditions: HepG2 Attagene CIS-FACTORIAL M19 internal marker reporter; actives raise or lower the signal
Outline: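 Background-control endpoint from a multiplexed HepG2 reporter panel. Cells carrying cis-regulated reporter constructs are treated 24 h, then reporter transcripts are amplified, fluorescently labelled and sized by capillary electrophoresis. DMSO defines baseline.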

[6] = ATG_ERE_CIS: Attagene CIS-FACTORIAL HepG2 Assay for Estrogen Response Element (ERE) (AID 2282940); conditions: HepG2 ERE cis-reporter, Attagene RNA transcript; actives raise or lower the signal
Outline: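 Cells used were human hepatoma HepG2, transfected with multiple reporter transcription units under cis-regulatory promoters. Reporter mRNA, read 24 h post-dosing via fluorescent RT-PCR products on capillary electrophoresis, was fitted bidirectionally relative to DMSO.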

[7] = ATG_Ets_CIS: Attagene CIS-FACTORIAL HepG2 Assay for human Erythroblast Transformation Specific (ETS) (AID 2282941); conditions: HepG2 ETS cis-reporter transcription, actives raise or lower the signal
Outline: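 HepG2 cells transfected with multiple cis-regulated reporter units measuring endogenous ETS-driven transcription, 24 h after dosing. Reporter mRNA quantified by RT-PCR with capillary electrophoresis; bidirectional fit relative to DMSO.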

[8] = target: Hepatocyte nuclear factor 3-beta (Homo sapiens) (UniProt Q9Y261); test: ATG_FoxA2_CIS: Attagene CIS-FACTORIAL HepG2 Assay for human Forkhead box A2 (FOXA2) (AID 2282942); conditions: HepG2 cis-reporter transcription factor activity, 24 h; actives raise or lower the signal
Outline: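 Reporter transcript induction is measured by fluorescence after capillary electrophoresis of RT-PCR products from HepG2 cells exposed 24 h. Cis-regulated reporter units report endogenous factor activity; curves fitted both directions against DMSO.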

[9] = ATG_FoxO_CIS: Attagene CIS-FACTORIAL HepG2 Assay for human Forkhead box O (FoxO) (AID 2282943); conditions: HepG2 Attagene cis-reporter, FoxO element, mRNA; actives raise or lower the signal
Outline: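 Human hepatoma HepG2 cells carry transiently introduced reporter transcription units controlled by cis promoter elements. Chemical treatment lasted 24 h, and mRNA signal was compared with DMSO.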

[10] = ATG_GATA_CIS: Attagene CIS-FACTORIAL HepG2 Assay for human GATA Binding Protein (AID 2282944); conditions: HepG2 GATA cis-element reporter, Attagene multiplex mRNA; actives raise or lower the signal
Outline: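 Endogenous transcription factor activity was captured through cis-promoter-driven reporters in transfected HepG2 cells. After 24 h exposure, reporter transcripts were quantified by RT-PCR with fluorescent capillary electrophoresis, and responses fitted both directions against DMSO.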

[11] = ATG_GLI_CIS: Attagene CIS-FACTORIAL HepG2 Assay for human Zinc Finger Protein GLI1 (AID 2282945); conditions: HepG2, Attagene cis-factorial reporter mRNA, GLI element; actives raise or lower the signal
Outline: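 Bidirectional curve fits relative to DMSO, using reporter mRNA levels from RT-PCR plus capillary electrophoresis. Cells were HepG2 transiently carrying cis-regulated reporter constructs, harvested 24 h after dosing.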

[12] = target: Bile acid receptor (Homo sapiens) (UniProt Q96RI1); test: ATG_IR1_CIS: Attagene CIS-FACTORIAL HepG2 Assay for human Nuclear Receptor Subfamily 1 Group H Member 4 (NR1H4), IR1 submotif (AID 2282946); conditions: IR1 reporter transcription, actives raise or lower the signal
Outline: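 Cells (human HepG2) carry transiently transfected cis-promoter reporter transcription units. Compounds are incubated 24 h, total RNA is reverse-transcribed and amplified, and labelled fragments are resolved by capillary electrophoresis. Curves use DMSO as baseline.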

[13] = ATG_GRE_CIS: Attagene CIS-FACTORIAL HepG2 Assay for human Glucocorticoid Response Elements (GRE) (AID 2282947); conditions: HepG2 GRE cis-reporter, Attagene multiplex mRNA; actives raise or lower the signal
Outline: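 Assay uses human hepatoma HepG2 cells transfected with cis-promoter reporter units, exposed 24 h. mRNA from reporters detected by RT-PCR plus capillary electrophoresis; DMSO serves as negative control and baseline.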

[14] = ATG_ISRE_CIS: Attagene CIS-FACTORIAL HepG2 Assay for human Interferon Regulatory Factor 1 (IRF1) binding to an Interferon-Stimulated Response Element (ISRE) (AID 2282948); conditions: HepG2 ISRE cis-reporter (Attagene), mRNA transcription readout; actives raise or lower the signal
Outline: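 Transiently transfected HepG2 cells carrying cis-element reporter units, dosed 24 hours. Reporter mRNA quantified by RT-PCR, fluorescent primer extension, HpaI digestion and capillary electrophoresis. Bidirectional fitting relative to DMSO.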

[15] = ATG_M_32_CIS: Attagene CIS-FACTORIAL HepG2 Assay for M32 Transcription Factor (Internal Marker) (AID 2282949); conditions: HepG2 Attagene cis-factorial M32 reporter, mRNA; actives raise or lower the signal;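 note: background control marker of the multiplexed CIS panel rather than a real target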
Outline: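 Internal background marker read-out: RT-PCR/capillary electrophoresis fluorescence of reporter transcripts from transiently transfected HepG2 cells after 24 h chemical exposure. Activity fitted bidirectionally relative to DMSO negative control.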

[16] = target: Hypoxia-inducible factor 1-alpha (Homo sapiens) (UniProt Q16665); test: ATG_HIF1a_CIS: Attagene CIS-FACTORIAL HepG2 Assay for human Hypoxia Inducible Factor 1 (HIF1A) (AID 2282951); conditions: HepG2 Attagene cis-factorial HIF1a reporter transcription; actives raise or lower the signal
Outline: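 Fluorescence intensity of capillary-separated, 6-FAM-labelled reporter amplicons gives mRNA induction in HepG2 cells carrying transfected cis-promoter reporter units; cells exposed 24 h, responses fitted up or down from DMSO.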

[17] = target: Hepatocyte nuclear factor 6 (Homo sapiens) (UniProt Q9UBC0); test: ATG_HNF6_CIS: Attagene CIS-FACTORIAL HepG2 Assay for human Hepatocyte Nuclear Factor 6 (HNF6) (AID 2282952); conditions: HepG2 Attagene cis-factorial HNF6 reporter transcription; actives raise or lower the signal
Outline: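 HepG2 cells transiently transfected with cis-element-driven multiplexed reporter units measuring endogenous transcription factor activity. After 24 h exposure, reporter mRNA quantified by RT-PCR, FAM-labelled fragments and capillary electrophoresis; bidirectional fitting versus DMSO.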

[18] = target: Heat shock factor protein 1 (Homo sapiens) (UniProt Q00613); test: ATG_HSE_CIS: Attagene CIS-FACTORIAL HepG2 Assay for human Heat Shock Transcription Factor 1 (HSE) (AID 2282953); conditions: HepG2 HSE cis-reporter, Attagene RNA transcription; actives raise or lower the signal
Outline: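 Cells were transfected with cis-element-driven reporter constructs, dosed for 24 h, then total RNA was reverse-transcribed and reporter cDNA amplified, FAM-labelled and digested with HpaI. Fragments were resolved by capillary electrophoresis; gain or loss was fitted against DMSO.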

[19] = ATG_MRE_CIS: Attagene CIS-FACTORIAL HepG2 Assay for human Metal Responsive Element (MRE) (AID 2282954); conditions: HepG2 MRE cis-reporter transcription, Attagene multiplex; actives raise or lower the signal
Outline: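 After a 24 h chemical exposure, transiently transfected HepG2 cells yield RNA whose reporter sequences are amplified, FAM-labelled and sized by capillary electrophoresis. Curves are fitted bidirectionally relative to DMSO.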

[20] = ATG_M_06_CIS: Attagene CIS-FACTORIAL HepG2 Assay for M06 Transcription Factor (Internal Marker) (AID 2282950); conditions: HepG2 Attagene CIS-FACTORIAL M06 internal marker reporter; actives raise or lower the signal
Outline: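 Steps: transfect HepG2 with multiplexed cis-element reporter constructs; dose chemical 24 h; extract RNA with DNase treatment; reverse-transcribe, PCR-amplify, 6-FAM label, HpaI digest; separate fragments by capillary electrophoresis. Activity fitted both directions versus DMSO.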

Measured: AC50

Chain of Hypoxia-inducible factor 1-alpha (Homo sapiens) (Q16665 whole entry, looked up): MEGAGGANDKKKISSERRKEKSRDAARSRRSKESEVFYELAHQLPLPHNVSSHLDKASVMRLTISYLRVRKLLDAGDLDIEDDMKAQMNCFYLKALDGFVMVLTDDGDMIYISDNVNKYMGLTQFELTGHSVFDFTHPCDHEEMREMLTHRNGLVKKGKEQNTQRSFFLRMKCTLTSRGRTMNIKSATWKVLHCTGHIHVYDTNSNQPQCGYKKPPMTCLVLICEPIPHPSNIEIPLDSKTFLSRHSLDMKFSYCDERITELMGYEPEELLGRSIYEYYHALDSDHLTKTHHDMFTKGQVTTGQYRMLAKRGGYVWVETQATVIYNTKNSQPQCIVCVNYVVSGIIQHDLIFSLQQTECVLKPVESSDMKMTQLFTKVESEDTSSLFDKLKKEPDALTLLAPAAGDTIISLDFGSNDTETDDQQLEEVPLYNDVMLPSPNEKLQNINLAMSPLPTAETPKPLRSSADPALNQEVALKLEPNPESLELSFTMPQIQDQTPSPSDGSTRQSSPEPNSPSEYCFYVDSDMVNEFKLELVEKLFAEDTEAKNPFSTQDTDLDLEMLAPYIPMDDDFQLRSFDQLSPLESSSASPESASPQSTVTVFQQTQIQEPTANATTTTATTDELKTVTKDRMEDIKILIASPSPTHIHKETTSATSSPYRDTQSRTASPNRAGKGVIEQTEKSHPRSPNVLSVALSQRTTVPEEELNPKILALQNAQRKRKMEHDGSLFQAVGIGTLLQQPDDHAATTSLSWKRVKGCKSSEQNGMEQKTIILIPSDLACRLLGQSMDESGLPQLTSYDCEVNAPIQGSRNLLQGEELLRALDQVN
Chain of Heat shock factor protein 1 (Homo sapiens) (Q00613 whole entry, looked up, the tested form may be a part): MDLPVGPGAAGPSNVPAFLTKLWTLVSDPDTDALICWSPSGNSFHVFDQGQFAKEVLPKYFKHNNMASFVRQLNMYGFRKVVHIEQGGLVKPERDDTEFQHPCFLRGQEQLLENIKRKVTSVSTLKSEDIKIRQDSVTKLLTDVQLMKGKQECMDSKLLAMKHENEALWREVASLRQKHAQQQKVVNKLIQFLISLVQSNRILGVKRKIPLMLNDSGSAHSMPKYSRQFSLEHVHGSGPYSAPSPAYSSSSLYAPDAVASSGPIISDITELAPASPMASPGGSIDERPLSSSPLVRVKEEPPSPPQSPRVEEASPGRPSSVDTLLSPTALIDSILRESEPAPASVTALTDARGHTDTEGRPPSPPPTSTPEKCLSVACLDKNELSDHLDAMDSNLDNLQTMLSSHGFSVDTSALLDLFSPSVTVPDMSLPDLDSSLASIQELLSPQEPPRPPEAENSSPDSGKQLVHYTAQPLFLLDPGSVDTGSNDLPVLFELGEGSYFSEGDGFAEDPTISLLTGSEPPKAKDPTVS
Chain of Transcription factor E2F1 (Homo sapiens) (Q01094 whole entry, looked up): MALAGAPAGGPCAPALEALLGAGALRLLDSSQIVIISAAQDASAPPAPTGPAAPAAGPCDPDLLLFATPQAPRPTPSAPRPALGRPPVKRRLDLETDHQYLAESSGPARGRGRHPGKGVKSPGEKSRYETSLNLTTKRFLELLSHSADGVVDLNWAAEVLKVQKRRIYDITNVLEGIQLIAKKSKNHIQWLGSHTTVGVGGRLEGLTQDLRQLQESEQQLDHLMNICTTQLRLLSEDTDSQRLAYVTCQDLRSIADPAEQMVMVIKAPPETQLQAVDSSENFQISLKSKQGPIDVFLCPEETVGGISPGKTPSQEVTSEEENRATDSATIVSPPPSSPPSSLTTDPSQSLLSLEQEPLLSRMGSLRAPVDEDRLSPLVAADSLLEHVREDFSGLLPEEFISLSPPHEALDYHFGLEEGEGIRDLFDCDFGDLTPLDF
Chain of Hepatocyte nuclear factor 3-beta (Homo sapiens) (Q9Y261 whole entry, looked up): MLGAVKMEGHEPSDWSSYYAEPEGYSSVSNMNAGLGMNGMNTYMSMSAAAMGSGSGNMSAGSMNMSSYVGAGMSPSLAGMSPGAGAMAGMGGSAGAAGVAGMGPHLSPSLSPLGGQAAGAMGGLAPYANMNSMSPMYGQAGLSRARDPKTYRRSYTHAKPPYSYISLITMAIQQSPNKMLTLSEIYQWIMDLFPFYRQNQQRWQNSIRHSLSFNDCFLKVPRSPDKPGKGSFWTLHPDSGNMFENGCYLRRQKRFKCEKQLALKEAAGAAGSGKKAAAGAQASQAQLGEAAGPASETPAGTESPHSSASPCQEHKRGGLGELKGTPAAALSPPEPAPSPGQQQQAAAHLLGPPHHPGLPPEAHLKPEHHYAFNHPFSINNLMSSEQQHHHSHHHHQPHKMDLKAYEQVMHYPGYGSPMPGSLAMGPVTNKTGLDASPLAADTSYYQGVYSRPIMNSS
Chain of Bile acid receptor (Homo sapiens) (Q96RI1 whole entry, looked up, the tested form may be a part): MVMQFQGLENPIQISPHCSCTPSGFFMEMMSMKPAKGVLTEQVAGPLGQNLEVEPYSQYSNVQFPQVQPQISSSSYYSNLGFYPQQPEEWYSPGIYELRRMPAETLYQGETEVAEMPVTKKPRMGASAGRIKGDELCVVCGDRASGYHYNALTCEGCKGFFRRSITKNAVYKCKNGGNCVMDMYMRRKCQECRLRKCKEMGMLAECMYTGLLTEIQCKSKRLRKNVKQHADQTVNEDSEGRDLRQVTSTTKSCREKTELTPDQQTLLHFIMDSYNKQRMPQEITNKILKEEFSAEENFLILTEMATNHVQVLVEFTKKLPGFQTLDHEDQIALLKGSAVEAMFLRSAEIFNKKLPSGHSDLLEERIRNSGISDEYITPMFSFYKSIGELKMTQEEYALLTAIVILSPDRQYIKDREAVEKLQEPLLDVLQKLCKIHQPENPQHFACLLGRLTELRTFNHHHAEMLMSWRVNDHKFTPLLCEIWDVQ
Chain of Hepatocyte nuclear factor 6 (Homo sapiens) (Q9UBC0 whole entry, looked up, the tested form may be a part): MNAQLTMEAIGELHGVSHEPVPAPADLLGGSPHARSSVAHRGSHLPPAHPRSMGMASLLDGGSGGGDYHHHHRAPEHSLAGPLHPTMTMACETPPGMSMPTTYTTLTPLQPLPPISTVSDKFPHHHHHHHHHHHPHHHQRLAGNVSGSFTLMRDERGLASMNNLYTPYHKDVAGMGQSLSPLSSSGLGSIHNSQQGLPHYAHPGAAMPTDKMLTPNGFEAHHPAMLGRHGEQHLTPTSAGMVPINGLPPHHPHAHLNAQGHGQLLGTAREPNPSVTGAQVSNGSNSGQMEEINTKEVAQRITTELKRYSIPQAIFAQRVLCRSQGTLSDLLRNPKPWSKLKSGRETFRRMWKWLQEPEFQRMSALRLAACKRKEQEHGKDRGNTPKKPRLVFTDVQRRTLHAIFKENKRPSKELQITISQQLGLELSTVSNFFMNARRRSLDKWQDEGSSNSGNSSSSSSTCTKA

C#CCOS(=O)OC1CCCCC1Oc1ccc(C(C)(C)C)cc1 (stereo unspecified)
inactive: [1] | [2] | [3] | [5] | [6] | [7] | [8] | [9] | [10] | [11] | [12] | [13] | [14] | [15] | [17] | [18]
active: [4] 1.46 µM | [16] 2.4 µM | [19] 2.4 µM

CCCCNC(=O)OCC#CI
inactive: [1] | [2] | [3] | [5] | [6] | [7] | [8] | [9] | [10] | [11] | [12] | [13] | [14] | [15] | [16] | [17] | [19]
active: [2] 145 µM | [7] 48.7 µM | [8] 173 µM | [9] 26.4 µM | [10] 49.2 µM | [11] 51.8 µM | [12] 160 µM | [14] 33 µM | [19] 35.9 µM

COc1ccc(C(c2ccc(OC)cc2)C(Cl)(Cl)Cl)cc1
active: [2] 27 µM and 5.64 µM | [6] 5.09 µM [middle of 4 runs] | [12] 21.6 µM | [16] 3.88 µM | [19] 65.1 µM and 15.6 µM and 11.9 µM
inactive: [1] | [2] | [3] | [5] | [6] | [7] | [8] | [9] | [10] | [11] | [12] | [13] | [14] | [15] | [20] | [16] | [17] | [19]

CC(Oc1ccc(Cl)cc1Cl)C(=O)O (stereo unspecified)
inactive: [1] | [2] | [3] | [4] | [5] | [6] | [7] | [8] | [9] | [10] | [11] | [12] | [13] | [14] | [15] | [16] | [17] | [18] | [19]

CCOC(=O)C(Cl)Cc1cc(-n2nc(C)n(C(F)F)c2=O)c(F)cc1Cl (stereo unspecified)
active: [6] 50 µM
inactive: [1] | [2] | [3] | [4] | [5] | [7] | [8] | [9] | [10] | [11] | [12] | [13] | [14] | [15] | [16] | [17] | [19]

CNC(=O)ON=CC(C)(C)SC
active: [1] 149 µM | [14] 167 µM
inactive: [1] | [2] | [3] | [5] | [6] | [7] | [8] | [9] | [10] | [11] | [12] | [13] | [14] | [15] | [16] | [17] | [19]

CCCCNC(=O)n1c(NC(=O)OC)nc2ccccc21
inactive: [1] | [2] | [3] | [4] | [5] | [6] | [7] | [8] | [9] | [10] | [11] | [12] | [13] | [14] | [15] | [16] | [17] | [19]

CCCC1COC(Cn2cncn2)(c2ccc(Cl)cc2Cl)O1 (stereo unspecified)
active: [1] 85.1 µM | [6] 1.71 µM | [7] 58 µM | [16] 50 µM | [19] 50 µM
inactive: [1] | [2] | [3] | [5] | [6] | [7] | [8] | [9] | [10] | [11] | [12] | [13] | [14] | [15] | [20] | [16] | [17] | [19]

N#CC(CCc1ccc(Cl)cc1)(Cn1cncn1)c1ccccc1 (stereo unspecified)
inactive: [1] | [2] | [3] | [4] | [5] | [6] | [7] | [8] | [9] | [10] | [11] | [12] | [13] | [14] | [15] | [16] | [17] | [18] | [19]

CCCCOC(=O)c1ccccc1C(=O)OCCCC
active: [4] 34.1 µM | [6] 50 µM [middle of 5 runs] | [16] 59.5 µM | [19] 41.4 µM
inactive: [1] | [2] | [3] | [4] | [5] | [7] | [8] | [9] | [10] | [11] | [13] | [14] | [15] | [20] | [16] | [17] | [19]

Oc1ccccc1-c1ccccc1
inactive: [1] | [2] | [3] | [4] | [5] | [6] | [7] | [8] | [9] | [10] | [11] | [14] | [15] | [16] | [17] | [19]
active: [4] 62.4 µM | [6] 13.1 µM | [11] 23 µM | [14] 68.5 µM | [19] 65.7 µM

Source: PubChem BioAssay (EPA / NIEHS)
